Measured values taken from PubChem BioAssay (EPA / NIEHS).
Results filed as inconclusive are left out. Active and inactive are the calls of the source. How the source made its calls, unless noted: active means hit-call score of the fitted dose curve at least 0.9, where 1 is the maximum; inactive means score below 0.9.

Tested on: not listed separately
Test: ATG_VDRE_CIS: Attagene CIS-FACTORIAL HepG2 Assay for human Vitamin D Receptor Element (VDRE) (AID 2282968)
Details: HepG2 VDRE cis-reporter transcription, actives raise or lower the signal
Method in brief: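 Transfected HepG2 reporter cells, chemical treatment 24 h. RNA isolated, cDNA amplified with reporter-specific primers, products analysed by capillary electrophoresis. Endpoint fitted in both directions versus DMSO.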

Row | SMILES | outcome | AC50
1 | CCCCCCCCOC(C)=O | inactive | 
2 | CCOC(=O)C(=O)OCC | inactive | 
3 | CCCCCCCCCCCCOCCOS(=O)(=O)O | inactive | 
4 | O=[N+]([O-])c1cc(N(CCO)CCO)ccc1NCCO | inactive | 
5 | Cc1ccncc1 | inactive | 
6 | CCc1cccc(O)c1 |  | 49.3 µM (active)
7 | O=S(=O)(O)CCCN1CCOCC1 | inactive | 
8 | C=CC(O)CCCCC (configuration not stated) |  | 48.4 µM (active)
9 | CCCOC(=O)CC | inactive | 
10 | CCn1cc(C(=O)O)c(=O)c2ccc(C)nc21 | inactive | 
11 | NC(N)=S | inactive | 
12 | CCOc1ccc(NC(C)=O)cc1 | inactive | 
13 | S=c1[nH][nH]c(=S)s1 | inactive | 
14 | C=CC(=O)OCC(CO)(COC(=O)C=C)COC(=O)C=C |  | 0.708 µM (active)
15 | C=C(C)C(N)=O | inactive | 
16 | CCCCOC(=O)C(C)OC(=O)CCC (configuration not stated) | inactive | 
17 | CCOC(=O)CC(C)C | inactive | 

Row | SMILES | outcome | AC50
18 | CCCCCCOC(C)=O | inactive | 
19 | COc1ccc2[nH]cc(CCNC(C)=O)c2c1 | inactive | 
20 | CC/C=C\CCOC(=O)C(C)C | inactive | 
21 | CCCCCCCCCCCCCCCCCC(=O)OCCCCCCCCCCCCCC(C)C | inactive | 
22 | CCCCCCCCCC(=O)OCC |  | 44.1 µM (active)
23 | CCC(C)(C)c1cc(O)c(C(C)(C)CC)cc1O |  | 19.8 µM (active)
24 | Cc1cccc(C)c1 | inactive | 
25 | CC(=O)c1cccnc1 | inactive | 
26 | C[N+](C)(C)CCO | inactive | 
27 | c1ccc2scnc2c1 | inactive | 
28 | CC1=CC(O)CC(C)(C)C1 (configuration not stated) | inactive | 
29 | COC(=O)c1ccc(C(=O)OC)cc1 | inactive | 
30 | ClCCOCCOCCCl | inactive | 
31 | O=S1(=O)CC=CC1 | inactive | 
32 | CCCCCCCCCCO[C@@H]1O[C@H](CO)[C@@H](O)[C@H](O)[C@H]1O | inactive | 
33 | CCCCCC1CCC(=O)O1 (configuration not stated) | inactive | 
34 | C=C(C)C(=O)OCCOCCOC(=O)C(=C)C | inactive | 

Target: Estrogen receptor (Homo sapiens) (UniProt P03372)
Sequence (P03372 whole entry, looked up): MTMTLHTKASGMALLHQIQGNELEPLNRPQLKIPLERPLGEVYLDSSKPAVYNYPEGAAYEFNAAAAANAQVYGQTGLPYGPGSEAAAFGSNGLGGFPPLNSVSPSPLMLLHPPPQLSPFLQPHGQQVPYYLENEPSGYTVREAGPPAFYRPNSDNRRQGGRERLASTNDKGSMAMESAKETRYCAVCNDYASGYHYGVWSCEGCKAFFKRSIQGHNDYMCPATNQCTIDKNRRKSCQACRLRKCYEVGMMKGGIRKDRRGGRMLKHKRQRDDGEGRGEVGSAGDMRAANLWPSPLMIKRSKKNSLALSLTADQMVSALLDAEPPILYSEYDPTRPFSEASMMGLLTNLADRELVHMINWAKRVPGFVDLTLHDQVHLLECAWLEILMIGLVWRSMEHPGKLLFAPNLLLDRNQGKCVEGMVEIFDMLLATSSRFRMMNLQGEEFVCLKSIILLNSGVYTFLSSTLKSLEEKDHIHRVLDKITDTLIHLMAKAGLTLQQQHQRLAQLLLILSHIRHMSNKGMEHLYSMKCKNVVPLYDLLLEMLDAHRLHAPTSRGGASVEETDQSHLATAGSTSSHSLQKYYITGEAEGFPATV
Test: ATG_ERa_TRANS: Attagene TRANS-FACTORIAL HepG2 Assay for human Estrogen Receptor alpha (ERa) (AID 2282970; active means hit-call score of the fitted dose curve at least 0.9, where 1 is the maximum)
Details: HepG2 Attagene TRANS ERa GAL4 reporter, mRNA
Method in brief: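 Transfected HepG2 cells carrying GAL4-UAS-driven reporter units were dosed for 24 hours. Total RNA was reverse-transcribed, reporter sequences PCR-amplified, FAM-labelled, HpaI-digested and resolved by capillary electrophoresis. Increases over DMSO control defined activity.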

Row | SMILES | outcome
35 | CCc1cccc(O)c1 | inactive
36 | CCCCCCOC(C)=O | inactive
37 | COc1ccc2[nH]cc(CCNC(C)=O)c2c1 | inactive
38 | CCCCCCCCCCCCCCCCCC(=O)OCCCCCCCCCCCCCC(C)C | inactive
39 | CCCCCCCCCC(=O)OCC | inactive
40 | c1ccc2scnc2c1 | inactive

Target: Steroid hormone receptor ERR1 (Homo sapiens) (UniProt P11474)
Sequence (P11474 whole entry, looked up): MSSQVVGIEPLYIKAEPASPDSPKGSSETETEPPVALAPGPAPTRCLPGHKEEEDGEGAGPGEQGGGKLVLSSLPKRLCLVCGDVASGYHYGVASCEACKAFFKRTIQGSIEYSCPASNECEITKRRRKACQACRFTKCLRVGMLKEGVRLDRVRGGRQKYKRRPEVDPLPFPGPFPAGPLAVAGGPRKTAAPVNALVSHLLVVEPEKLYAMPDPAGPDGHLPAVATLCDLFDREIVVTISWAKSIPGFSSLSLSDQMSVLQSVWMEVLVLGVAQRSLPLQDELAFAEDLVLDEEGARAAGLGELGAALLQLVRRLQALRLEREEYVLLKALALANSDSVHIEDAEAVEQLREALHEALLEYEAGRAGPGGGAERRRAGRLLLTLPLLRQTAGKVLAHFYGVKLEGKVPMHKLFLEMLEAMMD
Test: ATG_ERRa_TRANS: Attagene TRANS-FACTORIAL HepG2 Assay for human Estrogen-Related Receptor alpha (ERRa) (AID 2282971; active means hit-call score of the fitted dose curve at least 0.9, where 1 is the maximum)
Details: HepG2 Attagene TRANS reporter, ERRa transactivation
Method in brief: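 HepG2 cells were transiently transfected with multiple GAL4-UAS reporter units, then dosed with compound for 24 h. Total RNA was reverse-transcribed, reporter cDNA PCR-amplified and fluorescently labelled, and fragments resolved by capillary electrophoresis; induction was compared with DMSO.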

Row | SMILES | outcome
41 | CCOC(=O)C(=O)OCC | inactive
42 | CCCCCCCCCCCCOCCOS(=O)(=O)O | inactive
43 | C=CC(O)CCCCC (configuration not stated) | inactive
44 | CCn1cc(C(=O)O)c(=O)c2ccc(C)nc21 | inactive
45 | C=CC(=O)OCC(CO)(COC(=O)C=C)COC(=O)C=C | inactive
46 | CCCCOC(=O)C(C)OC(=O)CCC (configuration not stated) | inactive
47 | CC1=CC(O)CC(C)(C)C1 (configuration not stated) | inactive
